# Laboratory results taken from PubChem BioAssay (NCI).
# Compounds without any hit were thinned out: in the full panel of roughly 83,000, 20% have a hit.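 Each cell line was grown in a 96-well plate and treated with one concentration of compound for 48 hours. Values below 10 were considered active.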 Unmarked numbers belong to inactive results. The source made the active and inactive calls.
# Key:
# Assay in all cases: NCI-60 one-dose screen, 48 h (100 = growth as untreated, 0 = no growth, -100 = all killed)
# Details in all cases: 10 µM unless noted
# NCI-H23 lung = test system: NCI-H23 lung
# NCI-H226 lung = test system: NCI-H226 lung
# NCI-H322M lung = test system: NCI-H322M lung
# HOP-62 NSCLC = test system: HOP-62 NSCLC
# NCI-H460 lung = test system: NCI-H460 lung
# HOP-92 NSCLC = test system: HOP-92 NSCLC
# NCI-H522 lung = test system: NCI-H522 lung
# A549/ATCC NSCLC = test system: A549/ATCC NSCLC
# 786-0 renal = test system: 786-0 renal
# COLO 205 colon = test system: COLO 205 colon
# DU-145 prostate = test system: DU-145 prostate
# K-562 leukemia = test system: K-562 leukemia
# MALME-3M melanoma = test system: MALME-3M melanoma
# MDA-MB-231 breast = test system: MDA-MB-231 breast
# RXF 393 renal = test system: RXF 393 renal
# SF-268 CNS = test system: SF-268 CNS
# SF-295 CNS = test system: SF-295 CNS
# SF-539 CNS = test system: SF-539 CNS
# UACC-257 melanoma = test system: UACC-257 melanoma
# M14 melanoma = test system: M14 melanoma
Compound,growth (NCI-H23 lung),growth (NCI-H226 lung),growth (NCI-H322M lung),growth (HOP-62 NSCLC),growth (NCI-H460 lung),growth (HOP-92 NSCLC),growth (NCI-H522 lung),growth (A549/ATCC NSCLC),growth (786-0 renal),growth (COLO 205 colon),growth (DU-145 prostate),growth (K-562 leukemia),growth (MALME-3M melanoma),growth (MDA-MB-231 breast),growth (RXF 393 renal),growth (SF-268 CNS),growth (SF-295 CNS),growth (SF-539 CNS),growth (UACC-257 melanoma),growth (M14 melanoma)
CN1CCN(Cc2ccc(NC(=O)c3cncc(C#Cc4c(N)ncc5ccccc45)c3)cc2C(F)(F)F)CC1,-59.1% (active),-11.8% (active),-37% (active),-83.7% (active),-71.5% (active),-59.2% (active),-83.9% (active),-87.7% (active),-80.8% (active),-90.4% (active),-95.6% (active),-37% (active),-84.8% (active),-88.7% (active),-97% (active),-65.1% (active),-59.9% (active),-97% (active),-72.2% (active),-73.9% (active)
COC(=O)c1cc(-c2cc(OC)c(OC)c(OC)c2)[nH]c1N/N=C/c1c(Cl)cccc1Cl,-15.6% (active),72.5%,45.3%,-43.9% (active),2.31% (active),-34.8% (active),-45.3% (active),28.1%,-44.4% (active),56.1%,45.6%,6.67% (active),-8.03% (active),23.6%,21.6%,31.7%,-41.9% (active),-43.1% (active),45.6%,58.7%
COc1ccccc1-c1nc2ccc3[nH]ncc3c2c2c1CCCC2,69%,81.4%,82.8%,61.2%,82.5%,70.5%,55%,65.2%,67.7%,74.7%,73.5%,83.3%,99.2%,62.4%,51.2%,55.6%,70.5%,50.5%,86.4%,76.3%
O=C1CCC(C(=O)N/N=C/c2ccc([N+](=O)[O-])cc2)N1 (stereo not given),98.6%,106%,102%,110%,101%,89.1%,96.1%,102%,95.5%,108%,103%,103%,101%,109%,111%,96.7%,99.7%,93.7%,106%,104%
C#CCOc1ccc(C2=NN(C)C3N=C(Cl)c4ncn(C)c4N23)cc1OCC#C (stereo not given),89.7%,83.4%,90.2%,95.5%,105%,79.8%,87.3%,104%,105%,102%,104%,93.5%,112%,95.9%,82.7%,105%,94.3%,90%,97.2%,104%
COc1cc2c(c(OC)c1OC)CCC(c1cccc(NC(=O)c3cccc(Cl)c3)c1)O2 (stereo not given),92.7%,79.8%,90.3%,92.8%,96.9%,83.1%,62.1%,85%,96.7%,94.2%,102%,72%,86.6%,88%,96%,90.6%,74.4%,103%,94.2%,86.6%
CCOC(=O)CC1CSC(N/N=C/c2ccc(O)cc2)=N1 (stereo not given),102%,105%,98.6%,91%,112%,80.3%,97%,102%,89.9%,111%,106%,99.4%,97%,113%,111%,96.2%,99.1%,95.3%,108%,92%
CC(C)=CC(=O)C1C(=O)c2ccccc2C1=O,96.4%,97.9%,92.1%,102%,102%,88.5%,87.2%,106%,105%,115%,104%,74.5%,83.6%,107%,104%,101%,98.3%,104%,107%,94%
COc1cccc(/C=C/C(=O)/C=C(/C=C/c2cccc(OC)c2OC)OB(F)F)c1OC,44.2%,107%,92.5%,80.3%,90.7%,103%,17.4%,88.7%,45.1%,32.9%,55.7%,32.9%,32%,60.3%,102%,95.3%,103%,57.7%,28.6%,61.7%
c1ccc2c(-c3cnn4cc(-c5ccc(N6CCNCC6)cc5)cnc34)ccnc2c1,-13.7% (active),-54.8% (active),-55.5% (active),-85.7% (active),-70% (active),-59.2% (active),-50% (active),-65.4% (active),-91.9% (active),-58% (active),-83.4% (active),-23.6% (active),-89.5% (active),-67.8% (active),-77.5% (active),-62.3% (active),-93.5% (active),-95.4% (active),-72.1% (active),-81.9% (active)
O=C1/C(=C/c2cccc([N+](=O)[O-])c2)COc2ccc(O)c(O)c21,-27.4% (active),81.5%,28.7%,-31.3% (active),4.3% (active),-43.1% (active),-71.3% (active),9.74% (active),-87.9% (active),-18.2% (active),2.4% (active),6.45% (active),-53.3% (active),-76.9% (active),-81.3% (active),-4.32% (active),58.6%,-89.1% (active),3.37% (active),-63.9% (active)
C#C[C@]1(O)CC[C@H]2[C@@H]3CC=C4c5sc(-c6cccc(C)c6)nc5CC[C@]4(C)[C@H]3CC[C@@]21C,73%,91.1%,66.1%,83.4%,76.6%,49.6%,70%,75.4%,32.8%,107%,78.5%,0.702% (active),83%,59.8%,11.7%,60.8%,58.5%,15.9%,58.5%,58.7%
CCCCCCCCCCCCCC[n+]1ccc2c(C)c3c(c(C)c2c1)c1cc(O)ccc1n3CC,-64% (active),-40.5% (active),-62% (active),-57.1% (active),-67.7% (active),-84.4% (active),-42.9% (active),7.99% (active),-73.4% (active),-69.9% (active),-93.4% (active),-55.7% (active),-84.7% (active),-74.6% (active),-63.3% (active),-82.7% (active),-54.3% (active),-83.9% (active),-69.3% (active),-86.7% (active)
O=C(/C=C/c1ccco1)c1ccc(Nc2ccnc3cc(Cl)ccc23)cc1,82.1%,111%,39.3%,104%,36%,41.5%,81.9%,62%,76.6%,90.4%,90.8%,51.2%,110%,70.2%,-28.3% (active),105%,72.5%,92.1%,97.8%,83.3%
COc1cc(/C=N/NC(=O)c2ccc3nc(-c4ccc(Cl)cc4)[nH]c3c2)cc(OC)c1OC,53.7%,76%,87.5%,81.7%,82.8%,71.7%,78.3%,85.8%,51.2%,45.7%,97.4%,32.7%,28.4%,103%,36.3%,79.7%,44%,43.8%,54.3%,42%
